Source: PubChem BioAssay (National Center for Advancing Translational Sciences (NCATS))
Only some compounds are listed: those with a hit (about 22% of all), similar ones and a draw of the others.
Cycloheximide cs – Cycloheximide Counterscreen for Small Molecule Inhibitors of Shiga Toxin; 300,000 tested, 12% active; cell reporter, cycloheximide protein synthesis inhibition counterscreen; AID 2314, 2010; max response, %; in the data active = max response mostly above about 13%, no sharp cut-off; inactive = mostly below about 14%; also: read at 38.3 µM for the half of the compounds with a filed dose; 0% is about no effect
Pf growth 48h – Primary qHTS for delayed death inhibitors of the malarial parasite plastid, 48 hour incubation. Potency, µM (highest dose often 28.7 µM), without a hit: top-dose activity change, negative = inhibition, most hits filed as inhibitors. 310,000 tested, 5.9% active. AID 504832, 2011. P. falciparum luciferase growth in erythrocytes, 48 h; also: potency is read from the fitted curve at half-maximal effect; % is scaled to controls: 0 for no effect and ±100 for the full control effect
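Luminescence readout; reporter = integrated firefly luciferase in P. falciparum. RBC culture at 2% hematocrit, 0.1% parasitemia final, 37 C/5% CO2; decreased signal taken as growth inhibition.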
Pf growth 96h – Primary qHTS for delayed death inhibitors of the malarial parasite plastid, 96 hour incubation | Potency, µM (doses to about 28.7 µM), without a hit: at the top dose activity change, negative = inhibition, usual class: inhibitors | 320,000 tested, 6.9% active | P. falciparum luciferase reporter growth, 96 h; also: potency is read from the fitted curve at half-maximal effect; % is scaled to controls: 0 for no effect and ±100 for the full control effect
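Readout is luminescence from an integrated firefly luciferase in P. falciparum. Red cells, 2% hematocrit and 0.05% parasitemia final, were cultured with compound through two parasite generations (96 hours) at 37 C, 5% CO2.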
LmPK inhibitor – qHTS Assay for Inhibitors of Leishmania Mexicana Pyruvate Kinase (LmPK) | Q27686 | purified LmPK, Kinase-Glo ATP luminescence, 1 h | AID 1721, 2009 | 290,000 tested, 0.37% active | Potency, µM (titrated, usually from 57.5 µM), for inactives: at the highest dose activity change, negative = inhibition, most hits filed as inhibitors; also: potency is read from the fitted curve at half-maximal effect; % is scaled to controls: 0 for no effect and ±100 for the full control effect
Target sequence (Q27686 whole entry, looked up): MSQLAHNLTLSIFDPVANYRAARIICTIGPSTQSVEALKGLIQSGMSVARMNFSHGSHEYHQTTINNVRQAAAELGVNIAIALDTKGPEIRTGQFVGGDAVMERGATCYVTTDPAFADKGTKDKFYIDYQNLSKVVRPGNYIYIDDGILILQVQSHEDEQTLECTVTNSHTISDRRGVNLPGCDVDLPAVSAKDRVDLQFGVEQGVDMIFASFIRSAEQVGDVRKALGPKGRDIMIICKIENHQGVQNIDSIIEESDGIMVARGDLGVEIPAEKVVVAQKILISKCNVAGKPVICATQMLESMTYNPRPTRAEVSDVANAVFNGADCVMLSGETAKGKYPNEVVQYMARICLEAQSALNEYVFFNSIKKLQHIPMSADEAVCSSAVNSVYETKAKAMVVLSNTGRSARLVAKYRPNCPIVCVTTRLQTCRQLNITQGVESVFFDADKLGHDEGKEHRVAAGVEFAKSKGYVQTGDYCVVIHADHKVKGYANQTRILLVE
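In 50 mM imidazole pH 7.2 with 7 mM MgCl2, LmPK (0.1 nM) turned over PEP (0.5 mM) and ADP (0.1 mM) for 1 h at room temperature. Luciferase read-out of ATP.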
Shiga toxin inh – A qHTS for Small Molecule Inhibitors of Shiga Toxin; Vero cells, Shiga toxin protein synthesis inhibition reporter; inhibition, % at 38.7 µM; 290,000 tested, 9.2% active; AID 2315, 2010; in the data active = inhibition mostly above about 28%, no sharp cut-off; inactive = mostly below about 43%; also: 0% is about no effect
The depositor's hits bear a star; ? = inconclusive; · = no result given; [ ] = another dose, or the depositor's remark. Unless noted, calls follow the shape of the dose curve; as a rule, active = well fitted inhibition curve with a large enough effect; inconclusive = small, poorly fitted or top-dose-only effect, or another doubt; inactive = no such curve, though single readings can be large or run the other way.

SMILES	Cycloheximide cs	Pf growth 48h	Pf growth 96h	LmPK inhibitor	Shiga toxin inh
COC(=O)[C@H](c1ccccc1Cl)N1CCc2sccc2C1	-1.6	11.7µM*	8.28µM*	-3.9%	4.7
CCOC(=O)c1c(C)c(C(=O)Nc2ccc3c(c2)OCCO3)c(C)n1C	21.6*	?	40.5%	5.8%	55.3*
C=CCOC(=O)/C(=C\C=C\c1ccccc1)NC(=O)c1ccccc1	17.9*	14.7%	?	0.9%	22.4
COc1ccc(-c2noc(CCC(=O)NCCN(C)Cc3ccccc3)n2)cc1	-1.9	-2.1%	52.3%	1.6%	9.1
Fc1ccc(-c2csc(-c3ccncc3)n2)cc1	31.1*	-2.6%	-13.2%	-14.9%	48.9*
CCN(CC)C(=O)CCc1nnc(Cc2cccc(C(F)(F)F)c2)o1	5.4	34.3%	16.9%	5.8%	-10.6
COc1ccc(-c2csc(CCN3N=C(C)CC3=O)n2)cc1	14.6	4.15µM*	?	5.2%	60.7
Cn1c(Cl)cnc1C(O)c1ccccc1 (configuration not stated)	8.0	8.3%	6.57µM*	-4.5%	-9.6
c1ccc(C(c2nnnn2C2CCCC2)N2CCN(c3ccccc3)CC2)cc1 (configuration not stated)	-3.2	13.1µM*	?	2.3%	-2.5
COc1ccc2cc3cc(C(=O)NCCN4CCc5ccccc5C4)oc3nc2c1	20.7	3.29µM*	?	-0.5%	36.5*
O=C(CCSCc1cccc(Cl)c1)NCCc1ccccc1	7.9	26.3%	?	1.0%	-1.7
CCOC(=O)c1cnc2c(C)cc(C)cc2c1NCCCN1CCOCC1	1.3	?	4.2%	4.5%	-6.3
COc1ccc(NS(=O)(=O)c2ccc3c(c2)NC(=O)CO3)cc1	-0.5	-18.7%	10.9%	5.9%	21.3
CC(C)Cc1nc(N2CCOCC2)c(C#N)c2c1COC(C)(C)C2	-1.3	10.4µM*	·	4.7%	-11.3
Nc1nc(-c2ccccn2)nc(N)c1Cc1ccc(Cl)cc1Cl	37.0*	1.85µM*	1.31µM*	11.2%	56.0*
Cc1cccc(Sc2ccc([N+](=O)[O-])cc2[N+](=O)[O-])n1	-1.2	?	8.28µM*	-1.8%	0.9
CN(CC1CCOCC1)C(=O)CC1C(=O)NCCN1Cc1cccc(F)c1 (configuration not stated)	3.8	?	84.3%	-2.4%	21.0
CCOc1ccc(S(=O)(=O)N2CCN(C(=O)c3ccncc3)CC2)cc1	-1.6	-1.7%	8.7%	-1.8%	-6.1
CCCCCCCC/C=C\CCCCCCCC(=O)NCc1ccc(O)c(OC)c1	·	?	16.9µM*	·	·
COc1cc([C@@H]2CC(=O)c3c(O)cc(O)cc3O2)ccc1O	0.3	·	·	·	-7.6
Cc1cc2cc(CNC(=S)NC3CCCCC3)ccc2[nH]1	7.7	-0.7%	-4.6%	8.3%[11.5 µM]	0.8
Cc1cc(S(=O)(=O)NCc2ccccc2)ccc1OCC(=O)N1CCCC1	-2.8	-13.4%	?	-4.5%	-28.2
Cc1ccc(S(=O)(=O)Nc2cccc(C(=O)NCC(c3ccco3)N3CCCCC3)c2)cc1F (configuration not stated)	·	?	-17.5%	·	·
Cc1cccc(NC(=O)NC2CCCCCCC2)c1	41.5*	59.9%	42.9%	-0.1%	92.6*
O=C(CNC(=O)c1cccs1)OCc1c(F)cccc1Cl	48.4*	3.6%	3.7%	-1.3%	103.0*
FC(F)(F)c1ccccc1NC(=S)N/N=C1\CC2CC=CC12 (configuration not stated)	23.2*	?	?	1.0%	77.1*
CN1CCN(c2ccc([N+](=O)[O-])cc2NC(=O)c2cccs2)CC1	-0.9	-20.4%	?	-10.6%	-25.4
COc1ccccc1OCCn1c(SCC(=O)O)nc2ccccc21	-2.8	24.3%	268.2%	3.2%	-4.6
O=C(NCCc1ccc(F)cc1)N[C@@H](Cc1ccccc1)C(=O)O	-1.6	12.4%	15.2%	4.5%	22.0
